Results reported in the supplement of paper PMC11732987, “Enantioselective OTUD7B fragment discovery through chemoproteomics screening and high-throughput optimisation” (Communications Chemistry, 2025).

Legend:
Experiment in all cases: log2 ratio of Biotin-Ahx-Ub-VS probe labelling (fragment/DMSO); higher = less target engagement (more negative = stronger competition), active = hit call of the paper (q ≤ 0.05, log2 ratio ≤ -1)
Details in all cases: compound concentration: 200 uM; treatment time: 3 h
USP42 = molecular target: T1, USP42 (UniProt Q9H9J4)
T1 sequence (whole entry): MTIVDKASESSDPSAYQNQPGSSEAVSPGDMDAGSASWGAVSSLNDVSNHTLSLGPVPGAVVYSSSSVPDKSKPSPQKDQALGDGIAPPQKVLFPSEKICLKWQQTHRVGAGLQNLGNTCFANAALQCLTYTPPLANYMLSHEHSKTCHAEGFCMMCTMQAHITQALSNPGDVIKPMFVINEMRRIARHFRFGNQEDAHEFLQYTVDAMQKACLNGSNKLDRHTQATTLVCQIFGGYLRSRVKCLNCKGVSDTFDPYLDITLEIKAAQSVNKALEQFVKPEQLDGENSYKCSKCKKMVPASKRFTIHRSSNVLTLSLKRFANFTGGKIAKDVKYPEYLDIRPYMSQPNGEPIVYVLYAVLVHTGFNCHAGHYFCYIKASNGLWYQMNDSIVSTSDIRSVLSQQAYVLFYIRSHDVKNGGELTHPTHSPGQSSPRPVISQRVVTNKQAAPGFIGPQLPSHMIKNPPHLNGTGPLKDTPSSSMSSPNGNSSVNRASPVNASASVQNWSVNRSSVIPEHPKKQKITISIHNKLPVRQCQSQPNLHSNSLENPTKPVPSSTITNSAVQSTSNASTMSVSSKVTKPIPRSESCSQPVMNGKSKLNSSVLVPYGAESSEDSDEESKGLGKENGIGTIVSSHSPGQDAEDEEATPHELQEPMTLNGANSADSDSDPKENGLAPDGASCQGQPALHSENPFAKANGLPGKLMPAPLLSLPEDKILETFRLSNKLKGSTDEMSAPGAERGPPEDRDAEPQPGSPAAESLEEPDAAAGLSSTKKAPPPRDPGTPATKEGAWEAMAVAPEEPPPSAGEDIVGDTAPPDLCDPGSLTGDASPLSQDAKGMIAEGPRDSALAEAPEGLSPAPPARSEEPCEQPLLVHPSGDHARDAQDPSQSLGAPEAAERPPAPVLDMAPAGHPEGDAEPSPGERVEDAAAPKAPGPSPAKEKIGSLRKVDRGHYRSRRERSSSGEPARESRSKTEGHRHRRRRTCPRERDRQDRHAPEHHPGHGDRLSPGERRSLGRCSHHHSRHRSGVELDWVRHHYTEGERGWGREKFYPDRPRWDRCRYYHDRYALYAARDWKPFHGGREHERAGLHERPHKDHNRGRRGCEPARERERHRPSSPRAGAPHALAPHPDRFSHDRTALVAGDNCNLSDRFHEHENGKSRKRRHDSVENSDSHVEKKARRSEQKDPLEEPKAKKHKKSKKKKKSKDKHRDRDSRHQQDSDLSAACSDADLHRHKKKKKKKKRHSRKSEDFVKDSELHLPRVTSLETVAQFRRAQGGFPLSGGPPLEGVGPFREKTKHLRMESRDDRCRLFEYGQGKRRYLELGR
Procedure, shortened: (§1)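 Average log2 ratios of fragment over vehicle were obtained by unpaired t-test from global-median-normalised Spectronaut label-free quantities. Proteins with ≥2 unique peptides were included. HEK293T lysate (495 µg per sample) was treated in triplicate with fragment at 200 µM or vehicle for 3 h, then with Biotin-Ahx-Ub-VS at 0.5 µM final for 1 h, and labelled DUBs were NeutrAvidin-enriched and run by diaPASEF LC-MS/MS.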

USP46 = USP46 (UniProt P62068)
Procedure, shortened: as §1

USP47 = molecular target: T2, USP47 (UniProt Q96K76)
T2 sequence (whole entry): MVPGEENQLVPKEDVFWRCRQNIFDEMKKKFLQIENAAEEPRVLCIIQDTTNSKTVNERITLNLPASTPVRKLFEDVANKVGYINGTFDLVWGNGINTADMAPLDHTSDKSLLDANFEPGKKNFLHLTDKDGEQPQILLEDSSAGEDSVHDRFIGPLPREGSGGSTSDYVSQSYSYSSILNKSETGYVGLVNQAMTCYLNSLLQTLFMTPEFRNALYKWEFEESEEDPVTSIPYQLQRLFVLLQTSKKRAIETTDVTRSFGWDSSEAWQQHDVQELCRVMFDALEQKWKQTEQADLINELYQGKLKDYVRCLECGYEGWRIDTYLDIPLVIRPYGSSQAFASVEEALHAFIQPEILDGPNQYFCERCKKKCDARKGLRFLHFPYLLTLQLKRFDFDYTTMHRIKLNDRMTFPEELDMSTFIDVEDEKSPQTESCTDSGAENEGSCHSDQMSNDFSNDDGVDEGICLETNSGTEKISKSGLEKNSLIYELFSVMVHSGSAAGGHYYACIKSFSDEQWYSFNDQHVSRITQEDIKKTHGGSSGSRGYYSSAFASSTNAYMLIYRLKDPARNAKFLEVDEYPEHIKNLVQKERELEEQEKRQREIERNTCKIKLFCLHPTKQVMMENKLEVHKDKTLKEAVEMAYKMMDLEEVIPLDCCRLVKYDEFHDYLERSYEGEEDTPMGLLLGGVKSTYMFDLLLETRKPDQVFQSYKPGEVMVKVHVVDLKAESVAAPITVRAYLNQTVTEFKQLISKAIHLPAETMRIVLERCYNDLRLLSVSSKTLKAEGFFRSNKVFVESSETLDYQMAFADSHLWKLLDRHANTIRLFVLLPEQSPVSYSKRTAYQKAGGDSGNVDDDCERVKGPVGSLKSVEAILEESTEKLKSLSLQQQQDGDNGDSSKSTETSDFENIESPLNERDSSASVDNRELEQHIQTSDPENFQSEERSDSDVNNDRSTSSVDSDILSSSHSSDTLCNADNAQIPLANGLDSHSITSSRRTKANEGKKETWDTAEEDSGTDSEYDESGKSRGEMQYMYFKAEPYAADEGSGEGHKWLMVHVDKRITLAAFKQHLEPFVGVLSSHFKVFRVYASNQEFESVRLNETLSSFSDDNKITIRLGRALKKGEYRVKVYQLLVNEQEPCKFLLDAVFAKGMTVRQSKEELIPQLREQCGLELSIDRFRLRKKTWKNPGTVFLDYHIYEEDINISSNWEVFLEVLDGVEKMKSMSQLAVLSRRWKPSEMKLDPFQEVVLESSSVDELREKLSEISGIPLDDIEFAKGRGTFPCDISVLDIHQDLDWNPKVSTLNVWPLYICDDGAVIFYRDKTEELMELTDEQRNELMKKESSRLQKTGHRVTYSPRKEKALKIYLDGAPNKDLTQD
Procedure, shortened: as §1

USP48 = molecular target: T3, USP48 (UniProt Q86UV5)
T3 sequence (whole entry): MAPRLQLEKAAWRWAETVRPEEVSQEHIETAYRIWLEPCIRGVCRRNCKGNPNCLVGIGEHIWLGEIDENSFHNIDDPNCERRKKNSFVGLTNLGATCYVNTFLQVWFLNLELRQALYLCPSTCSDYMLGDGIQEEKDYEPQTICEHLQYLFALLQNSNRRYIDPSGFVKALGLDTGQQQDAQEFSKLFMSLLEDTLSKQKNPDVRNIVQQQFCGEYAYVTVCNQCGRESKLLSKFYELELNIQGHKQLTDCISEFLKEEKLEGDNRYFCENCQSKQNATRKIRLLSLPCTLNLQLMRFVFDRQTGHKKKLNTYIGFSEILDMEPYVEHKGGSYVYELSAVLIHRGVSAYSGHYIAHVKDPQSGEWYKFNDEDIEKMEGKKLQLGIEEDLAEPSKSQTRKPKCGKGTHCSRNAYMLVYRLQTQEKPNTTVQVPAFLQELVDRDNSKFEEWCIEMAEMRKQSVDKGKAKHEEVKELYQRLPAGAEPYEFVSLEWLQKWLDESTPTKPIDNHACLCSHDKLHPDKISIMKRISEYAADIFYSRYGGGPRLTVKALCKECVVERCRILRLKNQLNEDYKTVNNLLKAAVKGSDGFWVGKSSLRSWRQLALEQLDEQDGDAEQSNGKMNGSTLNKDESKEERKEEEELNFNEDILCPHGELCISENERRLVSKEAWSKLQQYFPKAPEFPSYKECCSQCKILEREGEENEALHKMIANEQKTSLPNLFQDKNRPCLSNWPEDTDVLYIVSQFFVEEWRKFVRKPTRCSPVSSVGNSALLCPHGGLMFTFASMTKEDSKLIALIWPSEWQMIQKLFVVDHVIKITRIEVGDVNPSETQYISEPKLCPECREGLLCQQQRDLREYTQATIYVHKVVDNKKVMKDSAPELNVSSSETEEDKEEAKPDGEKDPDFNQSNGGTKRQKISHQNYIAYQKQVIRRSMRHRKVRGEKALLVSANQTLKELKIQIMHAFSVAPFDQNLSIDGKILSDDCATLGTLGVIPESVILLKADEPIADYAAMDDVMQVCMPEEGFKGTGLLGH
Procedure, shortened: as §1

USP5 = molecular target: T4, USP5 (UniProt P45974)
T4 sequence (whole entry): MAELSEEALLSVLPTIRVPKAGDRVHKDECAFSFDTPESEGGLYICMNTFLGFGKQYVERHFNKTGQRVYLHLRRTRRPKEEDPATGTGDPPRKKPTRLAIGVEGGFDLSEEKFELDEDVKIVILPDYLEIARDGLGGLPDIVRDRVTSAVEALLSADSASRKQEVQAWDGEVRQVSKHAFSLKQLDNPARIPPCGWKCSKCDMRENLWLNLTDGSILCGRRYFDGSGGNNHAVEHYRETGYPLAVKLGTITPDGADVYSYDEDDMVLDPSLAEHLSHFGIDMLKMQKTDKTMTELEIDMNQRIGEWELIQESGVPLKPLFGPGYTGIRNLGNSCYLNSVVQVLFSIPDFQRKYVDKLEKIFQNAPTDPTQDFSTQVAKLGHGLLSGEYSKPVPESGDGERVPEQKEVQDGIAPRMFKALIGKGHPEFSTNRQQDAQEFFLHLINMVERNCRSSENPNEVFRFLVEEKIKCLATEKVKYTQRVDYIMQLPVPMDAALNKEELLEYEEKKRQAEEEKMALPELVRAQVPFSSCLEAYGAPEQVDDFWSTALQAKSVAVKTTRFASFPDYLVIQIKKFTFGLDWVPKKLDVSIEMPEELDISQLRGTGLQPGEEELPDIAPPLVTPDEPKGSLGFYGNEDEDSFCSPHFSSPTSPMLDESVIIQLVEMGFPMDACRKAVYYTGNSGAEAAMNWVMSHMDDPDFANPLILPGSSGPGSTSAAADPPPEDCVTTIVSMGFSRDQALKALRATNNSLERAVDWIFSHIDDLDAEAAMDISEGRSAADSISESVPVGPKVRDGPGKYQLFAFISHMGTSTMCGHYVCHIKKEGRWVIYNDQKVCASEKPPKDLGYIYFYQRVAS
Procedure, shortened: as §1

USP54 = USP54 (UniProt Q70EL1)
Procedure, shortened: as §1

USP7 = USP7 (UniProt Q93009)
Procedure, shortened: as §1

USP8 = molecular target: T5, USP8 (UniProt P40818)
T5 sequence (whole entry): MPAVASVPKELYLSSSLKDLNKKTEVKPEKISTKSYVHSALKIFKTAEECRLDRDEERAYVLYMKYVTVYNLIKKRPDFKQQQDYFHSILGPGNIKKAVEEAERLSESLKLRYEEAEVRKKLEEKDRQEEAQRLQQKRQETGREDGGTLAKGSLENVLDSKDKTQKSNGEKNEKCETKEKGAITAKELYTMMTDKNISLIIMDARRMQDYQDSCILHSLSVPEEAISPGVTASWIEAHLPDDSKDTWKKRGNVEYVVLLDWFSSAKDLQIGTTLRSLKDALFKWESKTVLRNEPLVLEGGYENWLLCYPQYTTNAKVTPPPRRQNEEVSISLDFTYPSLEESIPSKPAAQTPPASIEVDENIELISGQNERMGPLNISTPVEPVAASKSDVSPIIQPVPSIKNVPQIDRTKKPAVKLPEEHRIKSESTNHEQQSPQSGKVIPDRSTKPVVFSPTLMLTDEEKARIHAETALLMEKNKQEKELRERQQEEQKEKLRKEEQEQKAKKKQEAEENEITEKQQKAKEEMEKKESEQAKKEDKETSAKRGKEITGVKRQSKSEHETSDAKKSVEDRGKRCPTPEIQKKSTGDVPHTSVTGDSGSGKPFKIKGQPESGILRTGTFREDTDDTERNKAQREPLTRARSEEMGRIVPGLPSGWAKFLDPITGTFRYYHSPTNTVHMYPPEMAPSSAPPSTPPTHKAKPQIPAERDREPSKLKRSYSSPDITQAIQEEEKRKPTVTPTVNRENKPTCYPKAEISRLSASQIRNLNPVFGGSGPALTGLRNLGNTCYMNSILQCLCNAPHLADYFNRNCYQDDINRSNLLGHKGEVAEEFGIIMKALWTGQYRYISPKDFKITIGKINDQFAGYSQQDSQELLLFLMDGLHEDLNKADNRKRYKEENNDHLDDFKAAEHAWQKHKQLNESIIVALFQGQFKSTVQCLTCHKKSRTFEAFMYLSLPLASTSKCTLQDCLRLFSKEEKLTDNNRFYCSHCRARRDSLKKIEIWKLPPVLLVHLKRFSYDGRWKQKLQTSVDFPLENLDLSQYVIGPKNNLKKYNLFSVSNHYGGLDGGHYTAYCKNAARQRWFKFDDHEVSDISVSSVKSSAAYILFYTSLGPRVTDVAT
Procedure, shortened: as §1

USP9X = USP9X (UniProt Q93008)
Procedure, shortened: as §1

UniProt O00487 = molecular target: UniProt O00487
Procedure, shortened: as §1

Measured: log2 ratio of Biotin-Ahx-Ub-VS probe labelling

Chain of USP7 (Q93009 whole entry, looked up): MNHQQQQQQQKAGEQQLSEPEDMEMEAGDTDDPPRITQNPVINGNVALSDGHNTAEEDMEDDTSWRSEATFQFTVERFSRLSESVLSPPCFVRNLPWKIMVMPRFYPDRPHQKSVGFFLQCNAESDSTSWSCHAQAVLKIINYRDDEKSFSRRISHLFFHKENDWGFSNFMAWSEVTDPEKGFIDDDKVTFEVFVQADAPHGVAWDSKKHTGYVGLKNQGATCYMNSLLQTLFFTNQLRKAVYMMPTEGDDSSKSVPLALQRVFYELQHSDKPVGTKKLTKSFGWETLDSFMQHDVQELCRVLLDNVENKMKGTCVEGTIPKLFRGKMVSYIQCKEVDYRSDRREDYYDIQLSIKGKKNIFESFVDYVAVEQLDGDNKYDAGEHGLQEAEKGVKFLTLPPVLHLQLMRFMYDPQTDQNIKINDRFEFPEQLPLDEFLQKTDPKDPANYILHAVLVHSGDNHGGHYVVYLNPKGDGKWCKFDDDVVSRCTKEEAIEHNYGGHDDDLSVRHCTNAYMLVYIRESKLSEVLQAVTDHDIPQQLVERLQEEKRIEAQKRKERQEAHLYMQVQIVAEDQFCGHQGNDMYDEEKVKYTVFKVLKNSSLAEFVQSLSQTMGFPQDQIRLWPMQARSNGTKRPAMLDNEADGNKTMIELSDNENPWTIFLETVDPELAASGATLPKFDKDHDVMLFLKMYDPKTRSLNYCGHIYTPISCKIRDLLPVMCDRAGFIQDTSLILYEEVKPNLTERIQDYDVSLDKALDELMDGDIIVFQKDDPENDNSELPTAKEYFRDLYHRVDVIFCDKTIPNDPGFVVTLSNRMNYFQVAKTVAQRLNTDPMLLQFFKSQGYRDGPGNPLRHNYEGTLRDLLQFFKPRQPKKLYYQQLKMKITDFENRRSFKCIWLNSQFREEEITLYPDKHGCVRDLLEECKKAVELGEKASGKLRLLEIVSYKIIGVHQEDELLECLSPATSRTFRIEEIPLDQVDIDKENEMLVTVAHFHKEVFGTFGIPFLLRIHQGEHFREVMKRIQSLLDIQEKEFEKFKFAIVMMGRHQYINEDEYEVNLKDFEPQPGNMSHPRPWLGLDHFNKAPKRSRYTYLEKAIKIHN
Chain of UniProt O00487 (O00487 whole entry): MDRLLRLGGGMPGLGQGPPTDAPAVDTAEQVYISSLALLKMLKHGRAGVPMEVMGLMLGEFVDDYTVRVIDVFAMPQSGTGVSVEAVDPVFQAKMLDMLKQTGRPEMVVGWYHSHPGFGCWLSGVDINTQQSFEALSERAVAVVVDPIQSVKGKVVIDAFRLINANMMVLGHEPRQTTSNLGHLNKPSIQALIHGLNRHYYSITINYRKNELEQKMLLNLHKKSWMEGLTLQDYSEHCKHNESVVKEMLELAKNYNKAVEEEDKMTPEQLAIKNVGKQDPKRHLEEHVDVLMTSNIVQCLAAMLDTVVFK
Chain of USP54 (Q70EL1 whole entry): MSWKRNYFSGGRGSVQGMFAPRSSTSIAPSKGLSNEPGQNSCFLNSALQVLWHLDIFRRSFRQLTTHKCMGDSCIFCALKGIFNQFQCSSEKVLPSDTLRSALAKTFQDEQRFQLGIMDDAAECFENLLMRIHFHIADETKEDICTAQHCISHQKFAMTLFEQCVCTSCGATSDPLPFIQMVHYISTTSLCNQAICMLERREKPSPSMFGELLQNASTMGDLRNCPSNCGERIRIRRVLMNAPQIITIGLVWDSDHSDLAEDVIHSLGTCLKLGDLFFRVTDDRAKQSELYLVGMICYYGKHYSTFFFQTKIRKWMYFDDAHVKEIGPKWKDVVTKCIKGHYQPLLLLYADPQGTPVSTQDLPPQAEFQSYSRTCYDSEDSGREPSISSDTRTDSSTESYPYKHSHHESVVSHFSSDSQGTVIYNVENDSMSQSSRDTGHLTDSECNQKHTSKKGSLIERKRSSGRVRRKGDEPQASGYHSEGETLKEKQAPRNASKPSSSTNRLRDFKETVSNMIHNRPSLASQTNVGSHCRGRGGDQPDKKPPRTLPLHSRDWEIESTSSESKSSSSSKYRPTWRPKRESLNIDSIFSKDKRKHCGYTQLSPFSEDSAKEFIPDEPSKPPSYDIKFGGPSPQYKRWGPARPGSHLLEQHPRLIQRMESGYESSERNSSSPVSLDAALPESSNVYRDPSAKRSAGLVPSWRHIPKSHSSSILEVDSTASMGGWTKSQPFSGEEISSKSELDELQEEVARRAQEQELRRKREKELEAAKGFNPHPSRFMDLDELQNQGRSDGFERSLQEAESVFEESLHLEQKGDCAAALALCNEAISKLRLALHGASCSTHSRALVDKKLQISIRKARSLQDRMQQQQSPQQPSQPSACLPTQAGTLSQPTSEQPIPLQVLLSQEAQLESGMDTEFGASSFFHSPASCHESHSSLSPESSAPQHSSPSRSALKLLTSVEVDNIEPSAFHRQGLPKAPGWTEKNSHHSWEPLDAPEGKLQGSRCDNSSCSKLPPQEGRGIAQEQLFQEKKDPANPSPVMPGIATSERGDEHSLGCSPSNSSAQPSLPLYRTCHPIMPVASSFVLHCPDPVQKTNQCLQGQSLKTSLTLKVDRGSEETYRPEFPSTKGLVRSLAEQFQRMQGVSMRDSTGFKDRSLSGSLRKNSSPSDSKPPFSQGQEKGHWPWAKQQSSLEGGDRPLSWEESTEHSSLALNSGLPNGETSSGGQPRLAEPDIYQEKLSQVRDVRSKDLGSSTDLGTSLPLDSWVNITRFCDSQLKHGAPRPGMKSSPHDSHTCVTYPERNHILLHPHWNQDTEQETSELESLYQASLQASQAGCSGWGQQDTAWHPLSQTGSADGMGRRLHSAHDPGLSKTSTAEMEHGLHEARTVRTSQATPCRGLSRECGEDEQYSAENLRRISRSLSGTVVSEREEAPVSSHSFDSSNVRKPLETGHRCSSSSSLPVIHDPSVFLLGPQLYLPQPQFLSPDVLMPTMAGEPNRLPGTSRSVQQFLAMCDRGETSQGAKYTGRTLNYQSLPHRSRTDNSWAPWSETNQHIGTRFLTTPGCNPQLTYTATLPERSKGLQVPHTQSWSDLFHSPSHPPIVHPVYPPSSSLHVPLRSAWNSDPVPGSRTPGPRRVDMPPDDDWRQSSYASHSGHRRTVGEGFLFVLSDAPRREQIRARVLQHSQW
Chain of USP46 (P62068 whole entry): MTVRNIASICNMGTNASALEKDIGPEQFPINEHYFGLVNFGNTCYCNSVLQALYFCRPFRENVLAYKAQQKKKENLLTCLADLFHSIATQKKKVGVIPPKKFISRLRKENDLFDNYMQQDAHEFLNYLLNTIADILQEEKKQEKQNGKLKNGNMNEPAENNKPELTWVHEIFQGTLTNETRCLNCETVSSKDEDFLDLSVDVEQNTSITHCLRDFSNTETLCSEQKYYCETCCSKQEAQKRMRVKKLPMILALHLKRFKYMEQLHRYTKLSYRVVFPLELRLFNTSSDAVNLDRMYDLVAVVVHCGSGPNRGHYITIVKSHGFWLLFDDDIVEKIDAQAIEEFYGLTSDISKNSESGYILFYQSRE

Cl.O=C(CCl)NCCc1ncc(F)cc1F
inactive: USP42 -0.132 | USP46 -0.0594 | USP47 0.122 | USP48 -0.466 | USP5 -0.0776 | USP54 -0.439 | USP7 -0.34 | USP8 -0.607 | USP9X -0.419 | UniProt O00487 -0.24
